From PubChem BioAssay AID1159580 (chemical genetic matrix, 2015)
Where “and” joins values, the source holds several entries; their conditions need not be identical. Equal entries are not always repeated. The whole screen tested about 5,500 compounds, of which about 2,000 (36%) were called active. Roughly 18% stayed inconclusive and do not appear here. Cut-off read from the data, not from the text of the source: active = normalized growth mostly below about 0.91 (no sharp cut-off); inconclusive = no clear call, values can overlap the other calls; inactive = mostly above about 0.92. The list shows a part of the results.

Experiment: chemical genetic growth profiling, strain panel (AID 1159580);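 note: tested at 20 µM; growth read once vehicle control cultures reached saturation at 30 °C; 1 = growth at the plate median or of vehicle wells; lower values mean less growth of the strain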
Conditions: S. cerevisiae deletion strains, growth OD

Measured: normalized growth

CC(=O)OCC(=O)[C@@]1(O)CCC2C3C[C@H](C)C4=CC(=O)C=CC4(C)C3[C@@H](O)CC21C (stereo partly specified)
inactive: locus YAL013W, strain DEP1, stronger effect = lower value 1.01 | locus YAL021C, strain ccr4, stronger effect = lower value 1.03 | locus YAL026C, strain drs2, stronger effect = lower value 1.03 | locus YAL030W, strain snc1, stronger effect = lower value 1.01 | locus YBL061C, strain skt5, stronger effect = lower value 1.01 | locus YBR009C, strain hhf1, stronger effect = lower value 0.985 | locus YBR021W, strain FUR4, stronger effect = lower value 0.968 | locus YBR023C, strain chs3, stronger effect = lower value 1.02 | locus YBR171W, strain sec66, stronger effect = lower value 1.03 | locus YBR229C, strain ROT2, stronger effect = lower value 1.01 | locus YBR231C, strain swc5, stronger effect = lower value 1.01 | locus YBR279W, strain paf1, stronger effect = lower value 1.01 | locus YCL011C, strain gbp2, stronger effect = lower value 1.02 | locus YCL016C, strain dcc1, stronger effect = lower value 1.01 | locus YCL029C, strain bik1, stronger effect = lower value 1.01 | locus YCL061C, strain MRC1, stronger effect = lower value 1.03 | locus YCL069W, strain vba3, stronger effect = lower value 1.03 | locus YCR088W, strain abp1, stronger effect = lower value 1.02 | locus YDL005C, strain med2, stronger effect = lower value 1.01 | locus YDL035C, strain GPR1, stronger effect = lower value 1.01 | locus YDL040C, strain nat1, stronger effect = lower value 1.01 | locus YDL074C, strain BRE1, stronger effect = lower value 0.994 | locus YDL101C, strain DUN1, stronger effect = lower value 1.01 | locus YDL134C, strain PPH21, stronger effect = lower value 1.01 | locus YDL185W, strain tfp1, stronger effect = lower value 1.01 | locus YDL192W, strain arf1, stronger effect = lower value 1 | locus YDR001C, strain nth1, stronger effect = lower value 1.01 | locus YDR069C, strain doa4, stronger effect = lower value 1.02 | locus YDR101C, strain arx1, stronger effect = lower value 1 | locus YDR137W, strain rgp1, stronger effect = lower value 1.03 | locus YDR150W, strain NUM1, stronger effect = lower value 1.01 | locus YDR159W, strain sac3, stronger effect = lower value 0.995 | locus YDR162C, strain NBP2, stronger effect = lower value 0.992 | locus YDR195W, strain ref2 1.01 | locus YDR297W, strain sur2, stronger effect = lower value 0.994 | locus YDR318W, strain mcm21, stronger effect = lower value 1.01 | locus YDR334W, strain swr1, stronger effect = lower value 1.02 | locus YDR335W, strain msn5, stronger effect = lower value 1.02 | locus YDR388W, stronger effect = lower value 1.01 | locus YDR392W, strain spt3, stronger effect = lower value 1.03 | locus YDR502C, strain sam2, stronger effect = lower value 0.989 | locus YEL003W, strain gim4, stronger effect = lower value 1.02 | locus YEL037C, strain rad23, stronger effect = lower value 1.02 | locus YEL061C, strain CIN8 (second series), stronger effect = lower value 1.02 | locus YEL061C, strain CIN8, stronger effect = lower value 1.01 | locus YER015W, strain faa2, stronger effect = lower value 1.01 | locus YER016W, strain bim1, stronger effect = lower value 1.03 | locus YER110C, stronger effect = lower value 1.01 | locus YER111C, strain swi4, stronger effect = lower value 1.02 | locus YER155C, strain BEM2 (second series), stronger effect = lower value 1.05 | locus YER155C, strain BEM2, stronger effect = lower value 1.01 | locus YER167W, strain BCK2, stronger effect = lower value 1.01 | locus YFR010W, strain ubp6, stronger effect = lower value 0.996 | locus YGL078C, strain dbp3, stronger effect = lower value 1 | locus YGL086W, strain mad1, stronger effect = lower value 1.02 | locus YGL167C, strain pmr1, stronger effect = lower value 1.02 | locus YGL173C, strain kem1, stronger effect = lower value 1.03 | locus YGL227W, strain vid30, stronger effect = lower value 1.02 | locus YGL240W, strain doc1, stronger effect = lower value 1 | locus YGL248W, strain PDE1, stronger effect = lower value 1 | locus YGL253W, strain hxk2, stronger effect = lower value 1.01 | locus YGR078C, strain PAC10, stronger effect = lower value 0.996 | locus YGR135W, strain pre9, stronger effect = lower value 0.982 | locus YGR229C, strain SMI1, stronger effect = lower value 1 | locus YGR252W, strain gcn5, stronger effect = lower value 1.03 | locus YHR013C, strain ard1, stronger effect = lower value 1.03 | locus YHR027C, strain rpn1, stronger effect = lower value 1.01 | locus YHR030C, strain SLT2, stronger effect = lower value 1.01 | locus YHR079C, strain IRE1 (second series), stronger effect = lower value 1.01 | locus YHR079C, strain IRE1, stronger effect = lower value 1.02 | locus YHR094C, strain hxt1, stronger effect = lower value 1.01 | locus YHR129C, strain ARP1, stronger effect = lower value 1.02 | locus YHR142W, strain chs7, stronger effect = lower value 1.01 | locus YHR200W, strain rpn10, stronger effect = lower value 1 | locus YIL066C, strain RNR3, stronger effect = lower value 1.02 | locus YIL073C, strain SPO22, stronger effect = lower value 1.03 | locus YIL125W, strain kgd1, stronger effect = lower value 1.01 | locus YIR030C, strain dcg1, stronger effect = lower value 0.997 | locus YJL092W, strain hpr5, stronger effect = lower value 1.02 | locus YJL095W, strain BCK1 (second series), stronger effect = lower value 1.01 | locus YJL095W, strain BCK1, stronger effect = lower value 1.01 and 1.02 | locus YJL115W, strain asf1, stronger effect = lower value 1.02 | locus YJL129C, strain trk1, stronger effect = lower value 1.02 | locus YJL134W, strain LCB3, stronger effect = lower value 1 | locus YJL154C, strain vps35, stronger effect = lower value 1.02 | locus YJL164C, strain tpk1, stronger effect = lower value 1.01 | locus YJL166W, strain qcr8, stronger effect = lower value 1.01 | locus YJL168C, strain set2, stronger effect = lower value 1.01 | locus YJL187C, strain SWE1 (second series), stronger effect = lower value 1.02 | locus YJR043C, strain POL32, stronger effect = lower value 0.999 | locus YJR066W, strain TOR1, stronger effect = lower value 0.99
